Source: PubChem BioAssay AID777 (Sanford-Burnham Center for Chemical Genomics, 2007)
Out of some 96,000 compounds screened, about 19,000 (20%) were called active.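 How the source made its calls: active means blocking of liver enzyme CYP2C9 beyond about 50% at 5 µM (limit read from the data); inactive means the rest.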 Only a sample is shown.

target: Cytochrome P450 2C9 (Homo sapiens) (UniProt P11712); experiment: blockers of cytochrome P450 2C9 activity – biochemical, luminescence, ADME assay, primary screen (AID 777); conditions: CYP2C9 Supersomes, luciferin-H conversion, at 5 µM, stronger effect = higher value
Sequence (P11712 whole entry, looked up): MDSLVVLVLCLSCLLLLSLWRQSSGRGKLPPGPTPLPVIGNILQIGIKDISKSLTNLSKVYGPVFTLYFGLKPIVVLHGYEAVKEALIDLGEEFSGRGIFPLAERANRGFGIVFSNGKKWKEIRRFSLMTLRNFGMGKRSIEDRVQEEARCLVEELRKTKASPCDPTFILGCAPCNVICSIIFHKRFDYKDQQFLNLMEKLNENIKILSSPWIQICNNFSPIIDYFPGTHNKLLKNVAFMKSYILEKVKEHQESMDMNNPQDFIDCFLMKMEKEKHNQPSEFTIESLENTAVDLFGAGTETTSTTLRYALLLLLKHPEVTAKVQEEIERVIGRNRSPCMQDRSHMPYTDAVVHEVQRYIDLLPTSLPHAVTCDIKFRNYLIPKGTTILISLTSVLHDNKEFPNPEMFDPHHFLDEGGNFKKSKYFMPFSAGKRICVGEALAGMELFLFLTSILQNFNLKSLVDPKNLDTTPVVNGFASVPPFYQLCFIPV

SMILES | inhibition
CCCSc1nc2c(c(=O)[nH]c(=O)n2C)n1CCc1ccccc1 | 14.6% (inactive)
Cc1ccc(N2C(=O)S/C(=C/c3cn(C)c4ccccc34)C2=O)cc1 | -33.6% (inactive)
COc1ccc(N2C(=O)CC(N3CCC(C(N)=O)CC3)C2=O)cc1 (configuration not stated) | -20.9% (inactive)
CCCC(=O)Nc1cc(OCC)c(NC(=O)NC2CCCCC2)cc1OCC | 4.7% (inactive)
CC1=NN(Cc2ccccc2)C(=O)/C1=C/c1ccc(N(C)C)cc1 | 14.4% (inactive)
COc1ccc(-c2nc3n(c2Br)CCC3)cc1 | 2.9% (inactive)
Cc1noc(C)c1CSCC(=O)Nc1nc2ccc(Oc3ccccc3)cc2s1 | 44.1% (inactive)
CC(C)Oc1ccc(C(=O)Nc2cc(=O)n(C)c(=O)n2C)cc1 | 10.6% (inactive)
CCNC(=S)N1CCN(C(=O)c2ccco2)CC1 | 1.2% (inactive)
Cc1cccc(OCc2nnc(SCn3nnc4ccccc4c3=O)o2)c1 | 35.9% (inactive)
CCOC(=O)c1c(C)[nH]c(C(=O)NCc2ccccc2OC)c1C | 78.3% (active)
O=C(OCc1cc2ccccc2[nH]c1=O)c1cccnc1 | 12.7% (inactive)
O=C(CN1C(=O)c2ccccc2S1(=O)=O)N1CCc2ccccc21 | -5.2% (inactive)
COc1ccc(NC(=O)c2sccc2SCC#N)cc1 | 10.4% (inactive)
COc1ccc(OC)c(NC(=O)CSc2nc(N)c(-c3ccccc3)c(=O)[nH]2)c1 | 29.2% (inactive)
Cc1cnc(NC(=O)CSc2c(Cl)cccc2Cl)s1 | 1.4% (inactive)
CC(=O)Nc1ccc(N2C(=O)CCC2=O)cc1C | 16.4% (inactive)
CCCc1[nH]nc2c1C(c1ccc(OC(=O)c3ccco3)cc1)C(C#N)=C(N)O2 (configuration not stated) | 52% (active)
Cn1c(=O)[nH]c(=O)c2c1nc(N1CCN(CCO)CC1)n2CCSc1nc2ccccc2s1 | -5.4% (inactive)
NC(=O)CSC1=Nc2ccccc2C2=NC(CCC(=O)NCc3ccc(F)cc3)C(=O)N12 (configuration not stated) | 16.8% (inactive)
O=C1c2ccccc2C(=O)N1Cc1cc(-c2ccccc2Cl)no1 | -135% (inactive)

SMILES | inhibition
CCn1c(SCc2ccc(C)cc2)nnc1-c1nn(-c2ccccc2)ccc1=O | 5% (inactive)
Cc1ccc(-n2ncc3c(Nc4cccc(C(=O)O)c4)ncnc32)cc1 | 29.6% (inactive)
CCCCn1c(SCc2ncc(-c3ccccc3)o2)nc2cc(S(N)(=O)=O)ccc21 | 54.5% (active)
COc1ccc(N2CCN(Cc3ccc(Br)s3)CC2)cc1 | 78.3% (active)
COC(=O)C(NC(C)=O)(Nc1nc2c(s1)CCCC2)C(F)(F)F (configuration not stated) | 26.9% (inactive)
CCOC(=O)CSC1=C(C#N)C(c2sccc2C)CC(=O)N1 (configuration not stated) | 54.8% (active)
CCCNC(=O)c1ccccc1NC(=O)CSCc1ccc(OC)cc1 | 15.3% (inactive)
O=C(NCCc1ccccc1)c1ccc(OCCOc2ccccc2)cc1 | -10.5% (inactive)
CCn1ncc(C2=NOC(C(=O)Nc3ccccc3C(=O)OC)C2)c1C (configuration not stated) | -34.3% (inactive)
COC(=O)C1=C(Nc2ccc(OC)cc2)C=C(C)C(C(=O)OC)C1c1ccc(C)cc1 (configuration not stated) | 51.9% (active)
Clc1ccc(CSc2nnc(/C=C/c3ccccc3)o2)c(Cl)c1 | 49.9% (inactive)
Cn1c(C(=O)NCCN2CCc3ccccc3C2)cc2c(=O)[nH]c3ccccc3c21 | 20% (inactive)
CC(=O)c1c(C)c[nH]c1C | -23.3% (inactive)
O=C1CSC(c2ccccc2)N1c1nc(-c2ccc(Cl)cc2Cl)cs1 (configuration not stated) | 21.8% (inactive)
Nc1c(-c2ccc(F)cc2)cnc2ncnn12 | -25.1% (inactive)
Cn1c(CCN2CCCCCC2)nc2cc(NC(=O)Nc3ccccc3)ccc21 | -0.2% (inactive)
CCOC(=O)C1=C(CN2CCc3ccccc32)NC(=O)NC1c1ccc(Cl)cc1 (configuration not stated) | 4.7% (inactive)
CSc1ccccc1-c1nnc(-c2ccc(Cl)cc2)o1 | -19.4% (inactive)
CCOC(=O)N1CCN(CC(=O)c2ccc3c(c2)CCN3)CC1 | -1.9% (inactive)
COc1ccc(-n2c(C)cc(C(=O)CSc3nnc(-c4cccs4)o3)c2C)cc1 | 90.8% (active)
Cc1ccc(C(C(=O)NC2CCCCC2)N(C(=O)c2csnn2)C2CC2)o1 (configuration not stated) | 26.6% (inactive)

SMILES | inhibition
Cc1oc(CC(C)C)c(CN2CCCC2)c1C(=O)O | -18.2% (inactive)
CCN(c1ccccc1)S(=O)(=O)c1ccc(C(=O)Nc2nccs2)cc1 | 23.3% (inactive)
Cc1cc(N2C(=O)C(=O)/C(=C(/O)c3ccc(Cl)cc3)C2c2cccc(Br)c2)no1 (configuration not stated) | 61.1% (active)
O=P(c1cccs1)(c1cccs1)c1cccs1 | 12.7% (inactive)
COC(=O)C(C)N(C#N)c1nc(C)nc(C)n1 (configuration not stated) | -136% (inactive)
Cc1cc(O)ccc1-c1cnc2ccccc2n1 | -7.4% (inactive)
O=C(Nc1ccc2c(c1)nc1n2CCCCC1)c1cc(S(=O)(=O)N2CCOCC2)ccc1Cl | 43.5% (inactive)
CCN(CC)P(=O)(/C(Cl)=C\Nc1c(C)n(C)n(-c2ccccc2)c1=O)N(CC)CC | -8.4% (inactive)
c1n[nH]c(NCc2ccc3c(c2)OCO3)n1 | 1% (inactive)
COc1ccc(-n2nnnc2SCC(=O)Nc2ccccc2)cc1 | -7.3% (inactive)
CC(=O)c1cnc(SCCN2C(=O)c3ccccc3C2=O)nc1C | 13.5% (inactive)
CCC(=O)NC(=Nc1nc2ccccc2s1)NC(=O)CC | -88.9% (inactive)
O=C1c2ccccc2C(=O)N1CCCc1nc(-c2ccccc2)no1 | 24.2% (inactive)
COc1ccc(-c2noc(CSc3ccc(C)cc3)n2)cc1 | 52.3% (active)
CCc1nc2ccccc2n(CCOCCOCCn2c(=O)c(CC)nc3ccccc32)c1=O | 24.5% (inactive)
N#CC1=C(SCc2ccc(C#N)cc2)N=C(N)C(c2nc(-c3ccccc3)cs2)C12CCCCC2 (configuration not stated) | 98.6% (active)
O=C(c1cccc(C(=O)N2CCN(c3ccc(F)cc3)CC2)c1)N1CCN(c2ccc(F)cc2)CC1 | 84.6% (active)
CCCn1c(SCC(=O)Nc2cccc(C(=O)OCC)c2)nnc1-c1ccoc1C | 15.8% (inactive)
O=C(Cc1nn[nH]n1)NCCC1=CCCCC1 | -1.8% (inactive)
CCOC(=O)c1[nH]c2ccc(OC)cc2c1NC(=O)CCN1CCN(Cc2ccccc2)CC1 | 11.4% (inactive)
